Screening data (PubChem BioAssay)
Many of the other results were omitted from the sample, so hits are more common in it than they were.
KDM5B inhibitor: Primary screen for KDM5B Histone Demethylases FDH-coupled qHTS. Lysine-specific demethylase 5B (Homo sapiens), Q9UGL1. KDM5B demethylase, FDH-coupled NADH fluorescence (FDH is formaldehyde dehydrogenase). Potency, µM (highest dose often 57.7 µM), hits mostly inhibitors. actives 2.6% (n = 220,000). AID 1347165, 2019; active = well fitted inhibition curve with a large enough effect; also: 0% is about no effect; nearly all actives have a fitted effect of over 70% in size
Target sequence (Q9UGL1 whole entry, looked up): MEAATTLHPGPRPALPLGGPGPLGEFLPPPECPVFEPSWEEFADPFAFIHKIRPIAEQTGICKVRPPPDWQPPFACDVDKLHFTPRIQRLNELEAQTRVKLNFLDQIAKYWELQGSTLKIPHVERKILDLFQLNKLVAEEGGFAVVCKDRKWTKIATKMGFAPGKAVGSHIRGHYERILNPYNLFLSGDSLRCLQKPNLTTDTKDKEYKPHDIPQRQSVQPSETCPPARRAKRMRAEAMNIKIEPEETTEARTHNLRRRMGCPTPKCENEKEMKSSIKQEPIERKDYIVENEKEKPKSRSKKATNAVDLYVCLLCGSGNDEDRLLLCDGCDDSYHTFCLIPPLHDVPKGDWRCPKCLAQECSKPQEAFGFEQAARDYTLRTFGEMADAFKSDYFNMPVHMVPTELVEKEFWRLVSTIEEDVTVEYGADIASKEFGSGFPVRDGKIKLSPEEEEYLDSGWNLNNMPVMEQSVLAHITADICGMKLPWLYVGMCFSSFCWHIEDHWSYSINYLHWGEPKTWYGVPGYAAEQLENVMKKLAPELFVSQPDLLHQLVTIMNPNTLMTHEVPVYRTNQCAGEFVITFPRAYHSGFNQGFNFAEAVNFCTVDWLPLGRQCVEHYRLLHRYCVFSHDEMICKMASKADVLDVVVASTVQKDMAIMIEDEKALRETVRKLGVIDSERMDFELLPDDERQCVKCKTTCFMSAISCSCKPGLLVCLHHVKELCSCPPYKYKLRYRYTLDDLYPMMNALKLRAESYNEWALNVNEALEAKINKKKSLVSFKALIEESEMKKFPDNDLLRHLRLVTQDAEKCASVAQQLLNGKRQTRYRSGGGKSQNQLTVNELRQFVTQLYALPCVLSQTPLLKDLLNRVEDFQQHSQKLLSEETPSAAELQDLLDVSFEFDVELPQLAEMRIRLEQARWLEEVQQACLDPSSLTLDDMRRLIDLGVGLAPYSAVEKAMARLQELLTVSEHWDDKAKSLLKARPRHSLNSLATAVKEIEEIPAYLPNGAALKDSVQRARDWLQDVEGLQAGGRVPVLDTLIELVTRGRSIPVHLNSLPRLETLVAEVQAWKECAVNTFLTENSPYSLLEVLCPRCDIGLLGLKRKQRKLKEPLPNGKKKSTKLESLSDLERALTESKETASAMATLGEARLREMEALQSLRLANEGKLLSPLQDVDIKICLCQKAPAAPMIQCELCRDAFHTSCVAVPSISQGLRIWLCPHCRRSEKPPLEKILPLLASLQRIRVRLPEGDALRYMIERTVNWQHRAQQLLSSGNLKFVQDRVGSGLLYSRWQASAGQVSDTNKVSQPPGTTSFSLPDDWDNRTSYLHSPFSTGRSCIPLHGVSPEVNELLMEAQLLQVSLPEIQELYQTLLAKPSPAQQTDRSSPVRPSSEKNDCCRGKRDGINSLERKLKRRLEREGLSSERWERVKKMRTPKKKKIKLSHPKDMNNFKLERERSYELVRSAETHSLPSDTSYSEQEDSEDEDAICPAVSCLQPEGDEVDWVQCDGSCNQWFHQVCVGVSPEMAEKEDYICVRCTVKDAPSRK
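KDM5BΔAP (200 nM final) in 50 mM HEPES pH 7.5, 0.01% Tween-20 was preincubated 10 min at RT with compound over a concentration range. Substrate mix (H3K4me3 12.5 µM, α-KG 25 µM, Fe²⁺, ascorbate, NAD⁺, FDH) was added, and NADH fluorescence change over 30 min gave dose-response curves.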
* hit, by the source's call. Potency is read from the fitted curve at half-maximal effect.

Results for Cc1nnc([C@@H]2CC(F)(F)CN2C(=O)c2conc2C)o1 ?
KDM5B inhibitor: inactive

How did CCOc1ccc(-c2cc3c(=O)n(CC(=O)NCc4ccc(F)cc4)ccn3n2)cc1 do in these assays?
KDM5B inhibitor: inactive

How did O=C(O)CCC(=O)N1CCN(CCc2ccccc2)CC1 do in these assays?
KDM5B inhibitor: inactive

What do the screens show for `CC(=O)NC1(C)CCCN(Cc2cc(-c3ccccc3)cs2)C1` (centres undefined)?
KDM5B inhibitor: inactive

Results for CC1=C[C@@H](CNC(=O)c2ccccc2)[C@H](C(C)C)C[C@H]1Cc1nnc(-c2cncn2C)o1 ?
KDM5B inhibitor: inactive

Results for CCc1ccc(NC(=O)N2CCc3c(c4ccccc4n3C)C2)cc1 ?
KDM5B inhibitor: 28µM*

How did COc1ccc(CNC(=O)C[C@@H]2C[C@@H](C(C)C)[C@H](CNC(C)=O)C=C2C)cc1 do in these assays?
KDM5B inhibitor: 35µM*

How did Cc1ccc(-c2ccc3ccccc3n2)c(C)c1 do in these assays?
KDM5B inhibitor: inactive

How did CC(OC(=O)c1ccc(-n2cnnn2)cc1)C(=O)N1CCc2ccccc21 (centres undefined) do in these assays?
KDM5B inhibitor: inactive

What do the screens show for `CSCC(=O)N[C@H]1CCN2C(=O)c3cc(/C=C/c4ccccc4)ccc3NC(=O)[C@H]12`?
KDM5B inhibitor: 16µM*

What do the screens show for `COc1ccc(C(=O)N2CCC(c3n[nH]c(=O)n3-c3ccc(C)cc3)CC2)cc1`?
KDM5B inhibitor: inactive

What do the screens show for `Cc1ccc(C(=O)NC2CCCN(c3ccc(C(F)(F)F)cn3)C2)cn1` (centres undefined)?
KDM5B inhibitor: inactive

What do the screens show for `O=C(CCN(Cc1cccs1)CC1CCCO1)Nc1cccc2ccccc12` (centres undefined)?
KDM5B inhibitor: inactive

What do the screens show for `Cn1cc(CN2C[C@@H](F)[C@@H](OCc3nc4ccc(C#N)cc4[nH]3)C2)c2ccccc21`?
KDM5B inhibitor: inactive

Results for Cc1cc2c(cc1S(=O)(=O)N1CCC(C(=O)N3CCN(C)CC3)CC1)OC(C)C(=O)N2 (centres undefined) ?
KDM5B inhibitor: inactive

What do the screens show for `COC(=O)c1ccc(COC(=O)CCc2nc3ccccc3[nH]c2=O)cc1`?
KDM5B inhibitor: inactive

How did c1ccc(CN2CCN(c3nccc(-c4ccncc4)n3)CC2)nc1 do in these assays?
KDM5B inhibitor: inactive

Results for COc1ccc(OCC(=O)N2CCN(c3cc(-c4ccccc4)[nH]n3)CC2)cc1 ?
KDM5B inhibitor: inactive

What do the screens show for `CCCC(C)N1CC2(CCN(C(=O)c3ccc(C(C)=O)s3)CC2)OC1=O` (centres undefined)?
KDM5B inhibitor: inactive

Results for COc1cccc(-c2nc(SCc3cc(=O)c4cc(C)cc(C)c4[nH]3)n[nH]2)c1 ?
KDM5B inhibitor: inactive

Results for O=C(NC1CCCc2ccccc21)c1ccsc1 (centres undefined) ?
KDM5B inhibitor: inactive

Results for Cc1ccc(NS(=O)(=O)c2cccc(Cl)c2Cl)cc1S(=O)(=O)N1CCOCC1 ?
KDM5B inhibitor: inactive

What do the screens show for `CCN(CC)c1ccc(-c2nnc(SCCS(=O)(=O)c3ccc(Br)cc3)o2)cc1`?
KDM5B inhibitor: inactive

Results for CCCc1noc(-c2nc(-c3ccccc3F)no2)n1 ?
KDM5B inhibitor: inactive

How did COc1ccc(-c2nc3c(c(-c4ccccc4)n2)CN(C(C)=O)CC3)cc1 do in these assays?
KDM5B inhibitor: 28µM*

Results for COCc1nc2nccc(-c3ccc4c(c3)CC(C)O4)n2n1 (centres undefined) ?
KDM5B inhibitor: 28µM*

Results for COc1ccc(C(=O)N[C@@H]2CN(S(C)(=O)=O)C[C@H]2CN(C)C)c(C)c1 ?
KDM5B inhibitor: inactive

What do the screens show for `COc1ccc2c(c1)c(C(C(=O)O)N1CCN(c3ccc(F)cc3)CC1)cn2CCC(=O)O` (centres undefined)?
KDM5B inhibitor: inactive

How did CC(=O)c1ccc(OCc2ccc3c(c2)OCO3)cc1 do in these assays?
KDM5B inhibitor: inactive

What do the screens show for `CN1CCc2c([nH]c3ccccc23)C12CCN(C(=O)c1cc(CN3CCOCC3)on1)CC2`?
KDM5B inhibitor: inactive

How did Clc1ccccc1C1(c2ccnc(-c3ccccn3)n2)CCNCC1 do in these assays?
KDM5B inhibitor: inactive

Results for COc1cccc(CCC(=O)N2CCC(OCC3CC3)C2)c1 (centres undefined) ?
KDM5B inhibitor: inactive

Results for COc1ccc(NC(=O)N2C[C@@H]3C[C@H](C2)c2ccc(NC(=O)c4ccccc4)c(=O)n2C3)cc1 ?
KDM5B inhibitor: inactive

Results for CCc1cc(CC)n(-c2nc3c(c(=O)n(CC(N)=O)c(=O)n3C)n2CCC(C)C)n1 ?
KDM5B inhibitor: inactive

What do the screens show for `COc1ccc(/C=C/c2nn3c(-c4ccc5c(c4)OCO5)nnc3s2)cc1`?
KDM5B inhibitor: inactive

How did Cc1cc(N2CCC(c3[nH]ncc3Cc3ccccc3)CC2)nc(N)n1 do in these assays?
KDM5B inhibitor: inactive

What do the screens show for `CCN1CCN(C(=O)CC2CCCN(c3cnn(CC4CC4)c(=O)c3)C2)CC1` (centres undefined)?
KDM5B inhibitor: inactive

What do the screens show for `Fc1ccc(-c2nnc3ccc(NCCc4ccccc4)nn23)nc1`?
KDM5B inhibitor: inactive

Results for CN1CC2(CCCN(CC3CC3)C2)c2cc(C(=O)NCCc3ccccn3)ccc21 (centres undefined) ?
KDM5B inhibitor: 40µM*

How did Cc1cc(SCC(=O)NC23CC4CC(CC(C4)C2)C3)nc2ccccc12 do in these assays?
KDM5B inhibitor: inactive

Results for O=C(Cc1cccc(Cl)c1)NC1CCN(c2cc(-c3cccs3)[nH]n2)C1 (centres undefined) ?
KDM5B inhibitor: 4µM*

Results for O=C1Nc2ccccc2CN(CC2CCCC2)C12CCNC2 (centres undefined) ?
KDM5B inhibitor: 89µM*

How did Cc1nc2ccccc2c(C)c1CC(=O)N(C)C(C)c1cc2ccccc2o1 (centres undefined) do in these assays?
KDM5B inhibitor: inactive

How did CCNc1ncnc2c1CN(C1CCNCC1)C(=O)CN2C do in these assays?
KDM5B inhibitor: 56µM*

What do the screens show for `N#Cc1cccc(C(=O)N2CCC(n3cc(-c4nc(-c5ccccc5)no4)nn3)C2)c1` (centres undefined)?
KDM5B inhibitor: inactive

How did CC(=O)Oc1ccccc1C(=O)Nc1ccc2c(c1)CN(Cc1ccc(Cl)cc1)C(=O)C(C)O2 (centres undefined) do in these assays?
KDM5B inhibitor: 35µM*

How did CN(C)C(=O)c1nc(-c2ccc(Cl)nc2)c2ccccn12 do in these assays?
KDM5B inhibitor: 112µM*

What do the screens show for `O=C(N1CCC(c2ccccc2)CC1)C1(c2ccc(Cl)cc2)CCOCC1`?
KDM5B inhibitor: inactive

What do the screens show for `CSc1ccc(/C=C2/C(=O)c3ccccc3OC2c2ccccc2)cc1` (centres undefined)?
KDM5B inhibitor: inactive

What do the screens show for `CC(C)c1ccc(S(=O)(=O)N2CCN(C(=O)C3CC(=O)Nc4cc(F)ccc43)CC2)cc1` (centres undefined)?
KDM5B inhibitor: inactive

Results for O=C(NC1CCN(Cc2ccccc2)CC1)c1cccc(Br)c1 ?
KDM5B inhibitor: inactive

Results for O=C(Nc1ccc(I)cc1C(F)(F)F)c1ccc(-c2ccccc2)cc1 ?
KDM5B inhibitor: inactive

What do the screens show for `O=C1Nc2ccccc2C(=O)N2CC[C@H](NS(=O)(=O)c3cccs3)[C@@H]12`?
KDM5B inhibitor: inactive

What do the screens show for `COc1ccccc1C1=NS(=O)(=O)N(C)C(C(=O)Nc2ccc(C(C)=O)cc2)=C1`?
KDM5B inhibitor: inactive

How did COc1ccc(-c2nn(C)c(=O)c3ccccc23)cc1NC(=O)c1ccccc1 do in these assays?
KDM5B inhibitor: inactive

Results for CN(C)c1ccc(-c2nnc([C@H]3CCN(CC4CCCCC4)C3)o2)cc1 ?
KDM5B inhibitor: 32µM*

What do the screens show for `O=C(O)c1ccc2oc(=O)n(Cc3ccccc3)c2c1`?
KDM5B inhibitor: inactive
